The values that follow come from PubChem BioAssay (NCATS).

Assay [1] is described as follows: qHTS of pediatric cancer cell lines to identify multiple opportunities for drug repurposing: Primary screen for DAOY cells (AID 1347090). Note: nearly all actives have a fitted effect of over 55% in size. Note: potency is the fitted concentration of half-maximal effect. Summed up:
(§1)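 Eight- or eleven-point concentration series, 48 h treatment at 37 degrees C in growth media; readout CellTiter-Glo luminescence. Potency and efficacy were taken from the concentration-response curves.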

The nature of assay [2]: qHTS of pediatric cancer cell lines to identify multiple opportunities for drug repurposing: Primary screen for SJ-GBM2 cells (AID 1347091). Note: potency is the fitted concentration of half-maximal effect. Put shortly: as §1
Background: In qHTS, concentration-response curves come from the screen itself.

Assay [3] is described as follows: qHTS of pediatric cancer cell lines to identify multiple opportunities for drug repurposing: Primary screen for A673 cells (AID 1347092). Note: potency is the fitted concentration of half-maximal effect; nearly all actives have a fitted effect of over 45% in size. Summed up:
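Cell viability of A673 measured by CellTiter-Glo ATP luminescence after 48 hours compound exposure. Dilution series spanned 0.78 nM to 46 µM (MIPE, 11-point) or 0.59 nM to 46 µM (NPC, 8-point); bortezomib 2.3 uM positive control.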

Assay [4] in a line: qHTS of pediatric cancer cell lines to identify multiple opportunities for drug repurposing: Primary screen for NB-EBc1 cells (AID 1347095). Note: potency is the fitted concentration of half-maximal effect. Summed up:
(§2)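 Following a 5-hour attachment period, cells at 500-1,000/well received compounds and were cultured for 48 hours. CellTiter-Glo was added and luminescence read to estimate viable, metabolically active cells.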

Assay [5] is described as follows: qHTS of pediatric cancer cell lines to identify multiple opportunities for drug repurposing: Primary screen for NB1643 cells (AID 1347099). Note: nearly all actives have a fitted effect of over 50% in size. Note: potency is the fitted concentration of half-maximal effect. Put shortly: as §2
Assay [6] can be described thus: qHTS of pediatric cancer cell lines to identify multiple opportunities for drug repurposing: Primary screen for LAN-5 cells (AID 1347100). Note: potency is the fitted concentration of half-maximal effect. Put shortly: (§3)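 Cells (500-1,000/well) in growth media were settled 5 h at 37 degrees C, then given compounds for 48 h. Viability was read as CellTiter-Glo luminescence. Primary runs used MIPE at 11 points (0.78 nM-46 µM) and NPC at 8 points (0.59 nM-46 µM); follow-ups used 11 points.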

The nature of assay [7]: qHTS of pediatric cancer cell lines to identify multiple opportunities for drug repurposing: Primary screen for OHS-50 cells (AID 1347103). Note: potency is the fitted concentration of half-maximal effect; nearly all actives have a fitted effect of over 40% in size. Summed up:
(§4)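 Cells (500-1,000/well) rested 5 h, then received compounds for 48 h; metabolically active cells were measured by CellTiter-Glo luminescence. Final concentrations spanned up to 46 µM (MIPE, 11-point) or 0.59 nM-46 µM (NPC, 8-point) in primary screens, 11-point in follow-ups.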

Assay [8] in a line: qHTS of pediatric cancer cell lines to identify multiple opportunities for drug repurposing: Primary screen for RD cells (AID 1347104). Note: nearly all actives have a fitted effect of over 55% in size. Note: potency is the fitted concentration of half-maximal effect. Summed up: as §2
Assay [9] is described as follows: qHTS of pediatric cancer cell lines to identify multiple opportunities for drug repurposing: Primary screen for SK-N-SH cells (AID 1347098). Note: nearly all actives have a fitted effect of over 65% in size. Note: potency is the fitted concentration of half-maximal effect. Summed up: as §4
Assay [10] in a line: qHTS of pediatric cancer cell lines to identify multiple opportunities for drug repurposing: Primary screen for Rh18 cells (AID 1347102). Note: nearly all actives have a fitted effect of over 65% in size. Note: potency is the fitted concentration of half-maximal effect. Put shortly:
as §3

The nature of assay [11]: qHTS of pediatric cancer cell lines to identify multiple opportunities for drug repurposing: Primary screen for BT-37 cells (AID 1347094). Note: potency is the fitted concentration of half-maximal effect. Summed up:
as §2

Assay [12] is described as follows: qHTS of pediatric cancer cell lines to identify multiple opportunities for drug repurposing: Primary screen for BT-12 cells (AID 1347101). Note: nearly all actives have a fitted effect of over 25% in size. Note: potency is the fitted concentration of half-maximal effect. Summed up:
as §4

Assay [13] can be described thus: qHTS of pediatric cancer cell lines to identify multiple opportunities for drug repurposing: Primary screen for TC32 cells (AID 1347089). Note: nearly all actives have a fitted effect of over 60% in size. Note: potency is the fitted concentration of half-maximal effect. Put shortly:
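Luminescent ATP read-out (CellTiter-Glo) of metabolically active TC32 cells after 48 h exposure. Concentration-response curves came from 11-point (MIPE, 0.78 nM–46 µM) or 8-point (NPC, 0.59 nM–46 µM) primary titrations; follow-up used 11 points.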

Assay [14] is described as follows: qHTS of pediatric cancer cell lines to identify multiple opportunities for drug repurposing: Primary screen for Saos-2 cells (AID 1347097). Note: nearly all actives have a fitted effect of over 40% in size. Note: potency is the fitted concentration of half-maximal effect. Summed up:
as §2

Assay [15] in a line: qHTS of pediatric cancer cell lines to identify multiple opportunities for drug repurposing: Primary screen for SK-N-MC cells (AID 1347093). Note: potency is the fitted concentration of half-maximal effect. Put shortly: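 Metabolically active cells were quantified by ATP-dependent luminescence (CellTiter-Glo, 15 min at room temperature) following 48 h treatment. Cells had been plated at 500-1,000 per well and settled for 5 h beforehand.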

Assay [16] can be described thus: qHTS of pediatric cancer cell lines to identify multiple opportunities for drug repurposing: Primary screen for U-2 OS cells (AID 1347096). Note: nearly all actives have a fitted effect of over 50% in size. Put shortly: as §3

Results filed as inconclusive are left out. Calls of active or inactive are those of the source. Calls come from the whole dose curve; as a rule, active = well fitted curve in the direction sought with a large enough effect; inconclusive = small, poorly fitted or top-dose-only effect, or another doubt; inactive = no such curve, though single readings can be large; an effect the other way counts as inactive or inconclusive.

With `Cc1ccc2c(Br)cc(Br)c(O)c2n1`, the Potency in assay [1] was 8.41 µM (active); in assay [2], 13.3 µM (active); in assay [3] it was 2.66 µM (active); in [4], 2.99 µM (active); in assay [5], 15 µM (active); in assay [6], 11.9 µM (active). In addition, the Potency in assay [7] was 11 µM (active); in assay [8] it was 10.6 µM (active).
As to `O=C(CCCN1CC=C(n2c(=O)[nH]c3ccccc32)CC1)c1ccc(F)cc1`, the Potency result in assay [1], in assay [2], in assay [9] and in [10] was “inactive” each time.
Regarding `CCCCCN=C(N)N/N=C/c1c[nH]c2ccc(OC)cc12`, the Potency was 24.6 µM (active) in assay [11]; 4.33 µM (active) in assay [9]; 26.6 µM (active) in assay [6]; 13.8 µM (active) in assay [12]; 9.44 µM (active) in assay [10]; 11 µM (active) in [7]. Also, the Potency in assay [8] was 7.5 µM (active).
Consider `CCCCCCCCNC(C)C(O)c1ccc(SC(C)C)cc1` (centres undefined), for which the Potency result in [13] is “inactive”. The results for the Potency in assay [14], in assay [9] and in assay [7] were 23.7 µM (active), 15.4 µM (active) and 21.9 µM (active), respectively.
For the molecule `O=C(Oc1cccc2cccnc12)c1ccccc1`, the Potency in assay [13] was 1.67 µM (active); in assay [3], 0.001 µM (active); in assay [15] it was 9.44 µM (active); in [14], 15 µM (active); in [12], 6.17 µM (active). Also, the Potency entry in [2] and in assay [11] was “inactive” in each case.
For the molecule `Oc1ccc(Cl)cc1Cc1cc(Cl)ccc1O`, the Potency in assay [1] was 21.1 µM (active); in assay [11], 19.5 µM (active); in [14], 8.41 µM (active); in assay [9], 17.2 µM (active); in [5], 9.44 µM (active); in assay [12] it was 27.6 µM (active). Further, the Potency was 9.78 µM (active) in assay [7] and 21.1 µM (active) in assay [8].
In the case of `CCN(CC)CCOc1ccc2c(c1)C(=O)c1cc(OCCN(CC)CC)ccc1-2`, the Potency entry in [1], in assay [16] and in assay [14] was “inactive” each time. Further, the Potency was 34.4 µM (active) in [9], 23.7 µM (active) in assay [6] and 21.1 µM (active) in [8].
As for `CCOC(=O)[C@@](C)(N)Cc1ccc(O)c(O)c1`, the Potency in [13] is 21 µM (active); in assay [5], 23.7 µM (active). The Potency result in assay [4], in [16], in [6] and in assay [10] was “inactive” each time.
As for `CCO[C@@H]1O[C@H](C(COCc2ccccc2)OCc2ccccc2)[C@H](OCc2ccccc2)[C@H]1O` (some centres undefined), the Potency result in assay [13], in [4], in [16], in assay [5], in assay [6] and in assay [10] was “inactive” each time. In assay [14], the Potency is 26.6 µM (active).
In the case of `CN1CCC[C@@H]1CCO[C@](C)(c1ccccc1)c1ccc(Cl)cc1`, the Potency result in assay [13], in assay [16] and in assay [5] was “inactive” throughout. Besides, the Potency in [2] is 21.1 µM (active); in assay [15], 29.9 µM (active); in [14], 21.1 µM (active); in [9], 15.4 µM (active); in [12] it was 27.6 µM (active); in assay [7] it was 15.5 µM (active). Moreover, in [8], the Potency was 26.6 µM (active).
On to `O=C(Nc1ncc([N+](=O)[O-])s1)c1cccs1`, for which the Potency in assay [1] is 16.8 µM (active); in assay [11] it was 24.6 µM (active); in [9], 24.4 µM (active); in [5], 23.7 µM (active); in [7] it was 30.9 µM (active).
Turning to `COc1cc([C@H]2Oc3cc([C@H]4Oc5cc(O)cc(O)c5C(=O)[C@@H]4O)ccc3O[C@@H]2CO)ccc1O`, the Potency entry in assay [1], in assay [2], in [16], in assay [9], in [5] and in [6] was “inactive” each time. In addition, the Potency result in [12], in assay [10] and in assay [8] was “inactive” each time. The Potency in assay [15] is 33.5 µM (active).
With `N/C(=N\N=C\c1ccc(Cl)cc1)N/N=C/c1ccc(Cl)cc1`, the Potency entry in assay [13], in assay [16], in [5] and in assay [10] was “inactive” throughout.
Consider `O=C(N/N=C/c1ccc([N+](=O)[O-])o1)c1ccc(O)cc1`, for which the Potency entry in assay [16] and in [14] was “inactive” each time. Besides, the Potency in assay [12] is 13.8 µM (active).
